Results filed as inconclusive are left out. Activity calls are given as the source filed them. Rule for the calls: active = hit-call score of the fitted dose curve at least 0.9, where 1 is the maximum; inconclusive = response in the unintended direction; inactive = score below 0.9.

The target in the first test is Peroxisome proliferator-activated receptor gamma (Homo sapiens) (UniProt P37231). As to the kind of experiment: OT_PPARg_PPARgSRC1_0480: Odyssey Thera (OT) 8-hour Protein-Complementation Assay for Peroxisome Proliferator-activated Receptor Gamma / SRC-1 Co-activator (AID 2283387).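 Note: nuclear to cytoplasmic split Venus YFP fluorescence ratio reporting PPARg SRC-1 interaction.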 Summed up: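 HEK293T transiently transfected with PPARg and SRC-1 fused to Venus YFP fragments, compounds 8 h at 37C. Fixed, Draq5-stained cells imaged; nuclear/cytoplasmic 488 nm fluorescence ratio over at least 350 cells per image; gain fitted versus DMSO.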
Peroxisome proliferator-activated receptor gamma (Homo sapiens), sequence (P37231 whole entry, looked up, the tested form may be a part): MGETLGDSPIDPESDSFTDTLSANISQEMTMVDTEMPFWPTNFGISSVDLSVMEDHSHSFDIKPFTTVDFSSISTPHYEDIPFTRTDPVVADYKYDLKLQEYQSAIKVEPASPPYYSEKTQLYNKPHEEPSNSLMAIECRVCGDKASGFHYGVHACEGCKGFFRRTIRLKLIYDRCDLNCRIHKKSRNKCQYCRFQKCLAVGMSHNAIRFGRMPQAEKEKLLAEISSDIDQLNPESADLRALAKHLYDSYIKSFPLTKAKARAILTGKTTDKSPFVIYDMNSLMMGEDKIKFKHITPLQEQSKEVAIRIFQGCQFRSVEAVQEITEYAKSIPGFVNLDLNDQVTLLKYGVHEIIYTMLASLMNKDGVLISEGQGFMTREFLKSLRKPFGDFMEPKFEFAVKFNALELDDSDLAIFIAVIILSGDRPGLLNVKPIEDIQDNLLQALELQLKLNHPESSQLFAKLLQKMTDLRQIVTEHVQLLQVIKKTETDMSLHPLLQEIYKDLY
As for `Cc1ccc(S(N)(=O)=O)cc1`, the outcome was inactive.

In the case of `C=C1CC[C@H](O)C/C1=C/C=C1\CCC[C@]2(C)[C@@H]([C@H](C)/C=C/[C@H](C)C(C)C)CC[C@@H]12`, the outcome was inactive.

With `CCOc1ccc(N=Nc2ccc(C=Cc3ccc(N=Nc4ccc(OCC)cc4)cc3S(=O)(=O)O)c(S(=O)(=O)O)c2)cc1`, the call was inactive.

As to `CC1CC(O)CC(C)(C)C1` (centres undefined), the molecule was called inactive.

For the molecule `ON=C1CCCCC1`, the outcome was inactive.

As for `O=P(O)(O)O`, the outcome was inactive.

The target is the same in a further test. As to the kind of experiment: OT_PPARg_PPARgSRC1_1440: Odyssey Thera (OT) 24-hour Protein-Complementation Assay for Peroxisome Proliferator-activated Receptor Gamma/ SRC-1 Co-activator (AID 2283388). Summed up:
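Transient HEK293T, YFP fragments 1-158/159-239 (mutant IFP1/IFP2) fused to PPARg/SRC-1; 24 h dosing; fix 4% formaldehyde, Draq5; Opera imaging 488/635 nm; N/C ratio, gain vs DMSO.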
As for `CCNCCO`, the result was inactive.

Consider `CCCOCCO`, for which the molecule was classed as inactive.

On to `CC(=O)O[C@H]1C[C@@H]2CC[C@@]1(C)C2(C)C`, for which the molecule was classed as inactive.

Turning to `C=C1C[C@]23C[C@@]1(O)CC[C@H]2[C@@]12C=C[C@H](O)[C@@](C)(C(=O)O1)[C@H]2[C@@H]3C(=O)O`, the molecule was called inactive.

Take `CS(C)=O`: the outcome was inactive.

For the molecule `CN1C(=O)c2ccccc2C1=O`, the outcome was inactive.

As for `Nc1ccc(N)c2c1C(=O)c1ccccc1C2=O`, the molecule was called inactive.

`C=C[Si]1(C)O[Si](C)(C=C)O[Si](C)(C=C)O[Si](C)(C=C)O1` (centres undefined): the result was inactive.

As for `CCCCCC(=O)CC`, the molecule was called inactive.

`CCCCCCCCCCCCN1CCCCCC1=O`: the outcome was inactive.

For the molecule `C#CC(C)(O)CC(C)C` (centres undefined), the molecule was classed as inactive.

As for `Cc1ccc(S(=O)(=O)Oc2ccc(N=Nc3ccc(-c4ccc(N=Nc5c(O)ccc6cc(S(=O)(=O)O)cc(S(=O)(=O)O)c56)c(C)c4)cc3C)cc2)cc1`, the molecule was called inactive.

Take `CCC1(C)NC(=O)NC1=O` (centres undefined): the result was inactive.

In the case of `O=C(O)c1ccc(O)cc1`, the call was inactive.

As for `C1=CC2C3C=CC(C3)C2C1` (centres undefined), the molecule was called inactive.

Consider `OCCc1ccccc1`, for which the call was inactive.

`COC(=O)c1ccc(C)cc1C1=NC(C)(C(C)C)C(=O)N1` (centres undefined) (tested in a mixture with another compound): the molecule was classed as inactive.

As for `CCCCC(CC)COC(C)=O` (centres undefined), the call was inactive.

In the case of `CCCCCC(C)=O`, the result was inactive.

For the molecule `CC(C=O)Cc1ccc(C(C)(C)C)cc1` (centres undefined), the call was inactive.

For the molecule `Oc1ccc2cc(SSc3ccc4cc(O)ccc4c3)ccc2c1`, the molecule was classed as inactive.

For `O=C(O)CCCCCCCCC(=O)O`, the molecule was called inactive.

Turning to `O=C1OC(=O)c2c(Cl)c(Cl)c(Cl)c(Cl)c21`, the result was inactive.

Take `O=Cc1ccccc1S(=O)(=O)O`: the outcome was inactive.

With `Cc1cc(S(=O)(=O)O)ccc1N=Nc1c(O)ccc2ccccc12`, the outcome was inactive.

As for `CC(C)CCOC(=O)c1ccccc1`, the result was inactive.

Turning to `COc1ccccc1N=Nc1c(S(=O)(=O)O)cc2cc(S(=O)(=O)O)cc(NC(C)=O)c2c1O`, the molecule was classed as inactive.

`Cc1ccc(S(N)(=O)=O)cc1`: the molecule was classed as inactive.

For `C=C1CC[C@H](O)C/C1=C/C=C1\CCC[C@]2(C)[C@@H]([C@H](C)/C=C/[C@H](C)C(C)C)CC[C@@H]12`, the outcome was inactive.

Take `CCOc1ccc(N=Nc2ccc(C=Cc3ccc(N=Nc4ccc(OCC)cc4)cc3S(=O)(=O)O)c(S(=O)(=O)O)c2)cc1`: the outcome was inactive.

Turning to `CC1CC(O)CC(C)(C)C1` (centres undefined), the molecule was called inactive.

Turning to `ON=C1CCCCC1`, the molecule was classed as inactive.

With `O=P(O)(O)O`, the result was inactive.
